# An excerpt weighted towards active compounds, which were near 6% of everything screened.
# D1 ag: activates the human D1 dopamine receptor. P21728. HEK293 T-REx D1 cells, calcium flux, agonist mode. activation, % at 2 µM. hit rate 1% among 360,000; in the data active means activation above about 30%; further: 0% is about no effect
# Target sequence (P21728 whole entry, looked up): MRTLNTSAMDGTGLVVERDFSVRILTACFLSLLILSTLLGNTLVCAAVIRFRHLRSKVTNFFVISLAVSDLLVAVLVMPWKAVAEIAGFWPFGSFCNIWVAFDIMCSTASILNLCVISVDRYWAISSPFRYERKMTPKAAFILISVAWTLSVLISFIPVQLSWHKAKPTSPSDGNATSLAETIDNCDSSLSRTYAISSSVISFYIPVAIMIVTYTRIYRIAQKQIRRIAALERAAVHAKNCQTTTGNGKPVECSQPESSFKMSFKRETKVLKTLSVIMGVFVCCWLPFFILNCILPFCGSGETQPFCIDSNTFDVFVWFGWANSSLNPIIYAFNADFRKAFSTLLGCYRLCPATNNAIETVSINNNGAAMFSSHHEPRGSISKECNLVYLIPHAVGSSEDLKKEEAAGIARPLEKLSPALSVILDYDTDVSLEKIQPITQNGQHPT
#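 Inducible HEK293 T-REx D1 cells, force-coupled to calcium signalling, were plated at 4000 cells/well with tetracycline and held overnight at 30 C. After no-wash calcium dye loading, compound-evoked calcium rise over 180 s flagged agonists.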
# D1 potentiator: enhances dopamine response at the human D1 receptor. HEK293 TREx D1 cells, calcium flux, dopamine EC20 potentiation. potentiation, % at 10 µM. hit rate 0.036% among 360,000. AID 504651; in the data active means potentiation above about 30%; further: 0% is about no effect
# D3 ag: activates the human D3 dopamine receptor; max activation, %; D3R DiscoveRx beta-arrestin cells, luminescence, 90 min; hit rate 0.58% among 410,000; P35462; AID 652048; in the data active means max activation above about 30%; further: 0% is about no effect
#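 Cells at 1500/well, incubated overnight, then treated with pinned compounds (dopamine as control) for 90 min at 37 degrees C. DiscoveRx reagent added for 30 - 60 minutes at room temperature; luminescence read.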
# DRD3 antagonist: blocks the human D3 dopamine receptor; max response, negative = inhibition, %; hit rate 2.5% among 360,000; P35462; D3R cells, DiscoveRx beta-arrestin luminescence, antagonist mode; stronger effect = lower value; in the data active means max response below about -50%; further: on the % scale 0 is the no-effect control and ±100 the full control effect
#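 Cells plated overnight at 1500 cells/well, then exposed to library compounds with dopamine controls for 90 minutes at 37 degrees C. DiscoveRx reagent added for 30–60 minutes at room temperature; luminescence read, quantitative HTS format.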
# D1 antag: blocks dopamine activation of the human D1 receptor | activity change, negative = inhibition, % at 10 µM | P21728 | HEK293 TREx D1 cells, calcium flux, dopamine EC80; stronger effect = lower value | hit rate 3.2% among 360,000; in the data active means activity change below about -30%; further: on the % scale 0 is the no-effect control and ±100 the full control effect
#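 Cells carrying a force-coupled, tetracycline-inducible human D1 receptor report calcium flux. Each well gets a 10 s baseline, compound with 180 s monitoring, then an EC80 dopamine stimulus with a second 180 s kinetic read.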
# * hit, by the source's call; ? = inconclusive; · = no result shown.
SMILES,D1 ag,D1 potentiator,D3 ag,DRD3 antagonist,D1 antag
CN1C(=O)/C(=C/c2cccc(Cl)c2)Sc2ccc(C(=O)N3CCCC3)cc21,8,4,39*,23,-36*
O=C(N/N=C/c1ccc(OC(F)F)cc1OC(F)F)c1ccc(Br)cc1,11,-6,-13,-88*,-15
COc1ccc2nc3sc(C(=O)N4CCN(c5ccc(F)cc5)CC4)cc3cc2c1,0,-3,-1,·,-5
C=CC(=O)NCC1OCCc2ccccc21 (stereo not drawn),1,1,-5,-2,4
CC(C)(C)OC(=O)Cc1nnc(-c2nc3ccccc3[nH]2)o1,2,4,·,·,-33*
O=C(O)c1cc(S(=O)(=O)Nc2cccc(S(=O)(=O)N3CCCC3)c2)ccc1Cl,2,3,7,8,0
S=C(Nc1cccnc1)Nc1cccc2cnccc12,3,-6,0,3,-13
Cc1ccc(N2CCN(c3ncnc4onc(-c5ccc(F)cc5)c34)CC2)c(C)c1,0,-5,5,·,-1
CN(C(=O)c1ccc(OC2CCN(S(=O)(=O)N(C)C)CC2)cc1)C1CCCCC1,4,-7,0,2,-1
CCN(C(=O)CSc1nc2ccccc2n1CC(=O)Nc1ccccc1C)c1ccccc1,6,1,-18,·,-1
CC(C)CNC(=S)NNC(=O)c1csc2ccccc12,0,0,-27,-66*,-7
O=C1C(Cl)=C(Nc2ccccc2)C(=O)c2ccccc21,7,-7,-49,-74*,-58*
COc1ccc(NC(=S)Nc2ccc3nccnc3c2)cc1,3,-5,-1,-25,-34*
CCOc1ccccc1N1CCN(C(=O)Nc2ccc(Cl)c(Cl)c2)CC1,1,2,·,·,-36*
CCn1c(CNC(=O)c2ccc(OC)cc2)nnc1SCC(=O)Nc1ccccc1,3,-2,-9,·,3
Cc1c(NC(=O)c2cc(-n3cnnc3)ccc2Cl)cccc1-c1nc2ccccc2s1,1,-3,-13,26,-39*
O=C(O)C1CCCCC1C(=O)OCCCCOC(=O)C1CCCCC1C(=O)O (stereo not drawn),1,-5,-1,21,-31*
COc1cc(OC)c(OC)cc1CN1CCc2nc(N3CCN(c4ccccc4F)CC3)ncc2C1,0,0,-10,·,-2
O=C1/C(=C/c2ccncc2)CCC/C1=C\c1ccncc1,4,-4,-12,-60*,-21
CC(=O)c1cccc(NC(=S)NC(=O)c2ccccc2Cl)c1,6,-3,-5,-20,-31*
CC(=O)c1cc2cccc(OC3(C)CCN(Cc4ccc5ccccc5c4)C3)c2o1 (stereo not drawn),·,·,-16,-70*,·
CCN1CCN(C(=O)c2ccc3c(=O)n(CCC4=CCCCC4)c(=O)[nH]c3c2)CC1,4,3,-12,-54*,6
NC1=NCC2c3ccccc3Cc3ccccc3N12 (stereo not drawn),·,·,1,·,·
CN(Cc1ccc(Cl)cc1)C(CCc1ccccc1)C(=O)NC1CCCCC1 (stereo not drawn),·,·,-17,-60*,·
COc1cc(/C=C/C(=O)/C=C(O)/C=C/c2ccc(O)c(OC)c2)ccc1O,262*,-2,1,-12,-16
SMILES,D1 ag,D1 potentiator,D3 ag,DRD3 antagonist,D1 antag
COc1ccc(C2CC3(CC(C)(C)NC(SC)=N3)Oc3cc(O)cc(C)c32)cc1 (stereo not drawn),263*,3,-4,11,73
O=C(CNCCc1ccc(Cl)cc1)Nc1ccc(C(=O)N2CCCCC2)cc1,34*,-11,-15,-8,-16
Cc1nn(C)c(NC(=O)c2ccccc2Cl)c1Cl,1,-6,3,1,-38*
Fc1ccc(C(CCNCc2ccccn2)c2ccc(Cl)cc2)cc1 (stereo not drawn),67*,19,-31,?,17
Cc1ccc2oc3c(c(=O)c2c1)C(c1cccc(Br)c1)N(Cc1ccco1)C3=O (stereo not drawn),-1,-1,4,-56*,-3
O=C(NCc1ccco1)c1csc2c1CCCCC2,1,0,7,11,-33*
O=c1c(S(=O)(=O)c2ccccc2)cn(Cc2ccc(F)cc2)c2cc(N3CCCC3)c(F)cc12,-2,-4,-2,·,9
CCOc1ccc(Cn2c(CNS(=O)(=O)c3cccc(Cl)c3)nc3cccnc32)cc1,1,-5,9,·,-80*
CN(C)CCCN(C(=O)COc1ccccc1)c1nc2c(F)cccc2s1,1,3,-16,2,24
NC(=O)C1CC(=O)N(c2ccc(OCc3ccc(Cl)cc3)cc2)C1 (stereo not drawn),18,-6,4,-1,-39*
O=C(C1CC1)N1CCN(c2ccnc3cc(Cl)ccc23)CC1,5,-1,2,-68*,8
Cc1cc(C)nc(NC(=O)/C=C/c2ccc(Cl)cc2Cl)c1,2,4,1,-6,5
CCOC(=O)c1c(NC(=O)c2cc3nc(-c4ccccc4)cc(C(F)(F)F)n3n2)sc2c1CCC(C)C2 (stereo not drawn),0,1,-15,·,21
COc1ccc(CC(=O)N2CCc3cc(OC)c(OC)cc3C2)cc1,3,-2,5,3,-17
CCn1cc([N+](=O)[O-])c(C(=O)Nc2ccc3c(c2)OCCO3)n1,0,-7,-13,17,-75*
O=C(CSc1ccc(S(=O)(=O)N2CCOCC2)cn1)Nc1ccc(F)c(F)c1,21,-2,1,-1,-57*
O=C1CSC(=S)N1/N=C/c1cc(Br)c(O)c(Br)c1,422*,0,15,9,4
Clc1cnc(N/N=C/c2cccs2)c(Cl)c1,0,-5,-7,32,-6
COc1ccc(C[C@H]2CN3C(=NC[C@@H]3Cc3ccccc3)N2CCNC(=O)CCC2CCCCC2)cc1,3,2,-32,-62*,-16
COc1ccc(CNC(=O)CCc2c(C)c3cc4c(C)coc4cc3oc2=O)cc1,7,0,-13,·,-14
COc1ccc(CNC(=O)C(c2ccco2)N(C(=O)Cc2cccs2)c2cccnc2)cc1 (stereo not drawn),6,-3,4,3,-35*
COc1ccccc1N1CCN(CC(O)COc2ccc3c(C)cc(=O)oc3c2)CC1 (stereo not drawn),0,-6,-22,-77*,-19
CCOC(=O)c1ccc(NC(=O)COc2ccccc2CNC2CCCC2)cc1,25,-7,-20,-7,-36*
CCCCOc1ccc(CNC(=O)CCCN2C(=O)CSc3c2c(C)nn3-c2ccccc2)cc1,10,-6,4,·,-5
CCCCN(C)C(=O)c1cn(CC)c2ccc(S(=O)(=O)N(C)C)cc2c1=O,3,·,-5,-12,-31*
CS(=O)(=O)c1ccc2nc(NC(=O)Nc3ccc(Cl)c(Cl)c3)sc2c1,8,3,55*,24,-9
COc1ccc(Br)cc1C1CC(=O)N2CN(Cc3ccccc3)CSC2=C1C#N (stereo not drawn),2,-1,-1,-9,-31*

# From PubChem BioAssay
